Only a sample is shown.
aSyn UTR act = Activators via SNCA 5'UTR binding, MLPCN; alpha-synuclein 5'UTR reporter, activators screen; activity score, % (tested at 7.5 µM), hits read low; 300,000 tested, 7.1% active; AID 1814; in the data active = activity score below about -60%
* hit, by the source's call.

SMILES	aSyn UTR act
Cc1ccc(C(=O)c2cc([N+](=O)[O-])ccc2N2CCCCC2)cc1	81.1
COc1cc(-c2noc(C)c2/C=C/c2cccc([N+](=O)[O-])c2)cc(OC)c1OC	69.2
CC(C)OC(=O)CSc1nc2c(cc1C#N)CCCCC2	-166.0*
COc1ccccc1/C=C/C(=O)Nc1ccc2c(c1)CCC2	-151.0*
COc1ccc(C2CC(c3ccc(Cl)cc3)=NN2C(C)=O)cc1 (stereo not drawn)	-115.9*
O=S(=O)(Nc1cc(Sc2cccc3cccnc23)c(O)c2ccccc12)c1ccccc1	-138.9*
COc1ccc(OC)c(Nc2cc(-c3ccccc3)nc(N)n2)c1	67.8
CCCC(=O)Nc1ccc(-c2csc(N/N=C\c3ccncc3)n2)cc1	-116.3*
O=C(Nc1ccc(F)cc1)Nc1ccc(N2CCOCC2)c2nonc12	-145.0*
Nc1ccc2oc(-c3ccccc3Cl)cc(=O)c2c1O	-63.5*
O=C(Nc1ccc2c(c1)COC2=O)c1ccc(Cl)c(Cl)c1	-143.1*
CS(=O)(=O)N(CC(=O)NCc1ccncc1)c1ccc(Cl)c(Cl)c1	-89.4*
Cc1nc2sc(-c3ccccc3)nn2c(=O)c1Br	-77.9*
CCC(=O)N1CCc2nc(-c3ccccc3)sc2C1	-179.2*
O=C1CC(c2ccc3c(c2)OCCO3)Oc2ccccc21 (stereo not drawn)	-208.6*
CC1CCN(Cc2c(C(=O)N/N=C/c3ccccc3O)nnn2-c2nonc2N)CC1	65.5
O=C(Cn1nnc(-c2ccc(OCc3ccccc3F)cc2)n1)N1CCOCC1	-69.8*
Oc1ccc(O)c(-c2cnns2)c1	-70.5*
S=C(NCc1ccco1)Nc1cc(-c2ccccc2)[nH]n1	-68.3*
CCS(=O)(=O)N1Cc2ccccc2CC1C(=O)Nc1ncc(C)s1 (stereo not drawn)	-125.9*
CC(C)c1ccc(NC(=O)C(=O)C2C(=O)Nc3ccccc32)cc1 (stereo not drawn)	-101.4*
O=C(NC1CCCC1)c1cc(-c2ccc(Cl)cc2)on1	-233.5*
N/C(=N\c1nc2ccccc2o1)NC(=O)c1ccccc1	-194.2*
CC(C)COc1ccc(C(=O)Nc2ccccc2[N+](=O)[O-])cc1	-212.3*
Cc1ccc(/C=N/N=C/c2ccc(C)cc2)cc1	-110.1*
SMILES	aSyn UTR act
COc1cccc(NC(=O)C(=O)NCC2CCCN2S(=O)(=O)c2ccccc2)c1 (stereo not drawn)	-215.6*
COCCN1C(=O)/C(=C/c2ccc(N3CCCC3)cc2)SC1=S	-85.4*
COc1ccc(-c2csc(NC(=O)c3ccoc3C)n2)cc1	-124.2*
CNC(=O)c1cc2c(ccc3ccccc32)o1	-60.5*
Cc1cc(C)n(-c2ncc(-c3ccccc3)nn2)n1	-68.5*
O=C(NC1CCC(O)CC1)c1ccc(-c2ccc(Cl)cc2)o1 (stereo not drawn)	-111.5*
CCOC(=O)c1sc(N/N=C/c2ccccc2)nc1C	-207.1*
Cc1nc(S(=O)(=O)NC2CCCCC2)c(C#N)c(C)c1Cl	-90.6*
O=C(Nc1nc2cc3c(cc2s1)OCO3)C1=COCCO1	94.5
COc1ccc(C(=O)NC(=S)NC(C)C)cc1Br	-69.9*
Cc1ccccc1CSc1nnc(-c2cnccn2)n1C	-104.5*
O=C(Cc1ccc(Cl)cc1)Nc1ccc(Br)cc1	-67.3*
O=C(CCCc1ccccc1)c1ccc2c(c1)OCCO2	86.2
CC(=O)c1cccc(OCc2cc(C(=O)N3C[C@H]4CC[C@H]3C4)no2)c1	-134.0*
Cc1ccc(NC(=O)ON=C2CCCC2)cc1	-204.9*
C=CCNC(=S)NC(=O)c1ccc(C)c(Br)c1	-105.7*
COc1ccc(Oc2nc(-c3ccccn3)nc3ccccc23)cc1	-110.2*
COc1ccc(-c2cc3c(nn2)-c2ccccc2C3=O)cc1	98.4
CC(OC(=O)CNC(=O)c1ccccc1F)C(=O)Nc1nc(-c2ccccc2)cs1 (stereo not drawn)	-104.2*
O=C(Nc1ccccn1)Nc1ccccc1[N+](=O)[O-]	-90.9*
CS(=O)(=O)c1ccccc1C(=O)Nc1ccc(-c2nc3ccccc3o2)cc1	-184.8*
N#Cc1cnc(SCCc2ccccc2)nc1N	-70.5*
Cc1cccc(NC(=O)c2cc(=O)c3ccccc3o2)n1	-132.4*
CS/C(N)=N/N=C/c1ccc2c(c1)OCO2	-119.4*
COc1ccc(Nc2nc(-c3cccs3)cs2)cc1	-204.7*
SMILES	aSyn UTR act
COc1ccc2oc3ccccc3c(=O)c2c1	-161.5*
COc1cc2sc3ccc(-c4ccc5[nH]ccc5c4)cc3c(=O)c2cc1OC	-238.7*
CCOc1ccc(Oc2ccc(C(F)(F)F)cc2N)cc1	-87.0*
O=C(Nc1ccc(Cl)cc1)N1CCC(c2ccccc2)C1 (stereo not drawn)	-82.4*
CCC1(c2ccc(F)cc2)NC(=O)N(CC(=O)Nc2ccc(-c3nc4ccc(C)cc4s3)cc2)C1=O (stereo not drawn)	-201.5*
CCCc1cc(C(=O)NCC(C)C)no1	-105.6*
Cc1c(-c2ccccc2)nnn1-c1ccc(F)cc1F	-93.1*
Brc1cc(Br)c2nc(-c3cccs3)ccc2c1	-156.9*
O=C(COC(=O)c1ccccc1[N+](=O)[O-])c1ccc2c(c1)OCO2	-187.3*
COc1ccc2[nH]c(=O)c(CN(c3ccccc3OC)S(=O)(=O)c3ccccc3)cc2c1	-69.2*
O=[N+]([O-])c1cccc(N2Cc3ccccc3C2)c1	-113.3*
COC(=O)c1oc2ccccc2c1N	-63.1*
Cn1c(=NC(=O)c2cccc([N+](=O)[O-])c2)sc2ccccc21	-139.5*
C#CCSc1ncc(-c2ccccc2)cn1	-100.6*
COC(=O)c1ccccc1NC(=O)c1ccc2c(c1)OCCCO2	-84.9*
O=[N+]([O-])c1ccc(/C=C2\CCC(C3=CCCC3)=C2N2CCOCC2)cc1	-74.4*
O=c1c2ccccc2oc2cc(NCCCN3CCOCC3)ccc12	-127.4*
Fc1ccccc1COc1ccc(C(=S)N2CCCC2)cc1	-95.7*
CC(C)CNS(=O)(=O)c1ccc(C(=O)Nc2ccc3c(c2)OCCO3)cc1	-98.3*
COc1ccccc1N=Cc1c(C)c(C#N)c2[nH]c3ccccc3n2c1=O	-89.8*
CC(=O)c1cccc(NC(=O)c2csc3c2CCCCC3)c1	-66.8*
CCOC(=O)c1c(CNc2ccncc2)n(C)c2cc(Br)c(O)cc12	-61.8*
CC(C)/C=N/Nc1nc(-c2ccc(Br)cc2)cs1	-141.3*
Cc1cc(C(=O)COC(=O)c2cc(Cl)ccc2N)c(C)n1Cc1ccco1	-157.0*
O=C(CN1CCCCC1)Nc1scc2c1c(=O)oc1ccccc12	-134.3*
SMILES	aSyn UTR act
COc1ccc(C(NC(=O)c2cccnc2)c2cc(Cl)c3cccnc3c2O)cc1OC (stereo not drawn)	75.9
O=C(NCCc1ccccc1)c1ccc(-n2cnnn2)cc1	-66.1*
CCOc1ccc2nc(N3CCCC(C(=O)N4CCN(CC)CC4)C3)sc2c1 (stereo not drawn)	-96.3*
O=C(Nc1cccc(F)c1)c1ccc2c(c1)OCCO2	-110.7*
CN1CCN(/N=C/c2ccc(OCc3ccccc3)cc2)CC1	-73.1*
O=C(Nc1ccc(Cl)cn1)c1ccc2ccccc2n1	-96.4*
Clc1ccc(/C(Cc2nc3ccccc3[nH]2)=N\Nc2ccccc2)cc1	-115.1*
Cc1cccc(C)c1OCc1cc(C(=O)N2CCC(C3CCCCC3)C2)no1 (stereo not drawn)	-159.0*
CSc1ccccc1NC(=O)c1cnc2scc(C)n2c1=O	-108.1*
Cc1cc(=O)[nH]c(N/N=C/c2ccc(Br)s2)n1	-119.3*
CCOc1cc(/C=N\Nc2nc(Nc3ccccc3)nc(N3CCOCC3)n2)ccc1OC(=O)c1ccco1	-90.9*
N#Cc1ccc(C(=O)Nc2nc3ccccc3[nH]2)cc1	-88.4*
O=C(c1cccs1)N1CCc2ccccc21	-156.7*
O=C(Nc1ccc2nc(-c3cccnc3)[nH]c2c1)C1CCCCC1	-72.4*
CCOC(=O)c1cn(-c2c(Cl)cccc2Cl)c2cc(Cl)c([N+](=O)[O-])cc2c1=O	-89.6*
COC(=O)c1ccc2c(c1)C(C)(C)C(/C=C/c1ccc(O)cc1)=[N+]2C	119.3
COCCn1c(COc2ccc(C)cc2)nc2ccccc21	-95.0*
COc1ccc(/C(N)=N/OC(=O)c2cccc([N+](=O)[O-])c2)cc1	-129.2*
O=C(Nc1ccccc1)C1Cc2ccccc2CN1C(=O)c1ccco1 (stereo not drawn)	-114.0*
